Calls of active or inactive are those of the source.

In PubChem BioAssay one finds z-score and composite z-score data, which are given here for 36 molecules.

System in one test: not listed separately
The test is described as follows: CREB reporter modulators under forskolin, primary screen, cell-based, PC12, CRE-LacZ reporter, forskolin-stimulated (AID 1146).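 Further: PC12 cells with 6xCRE LacZ reporter stimulated by forskolin 10 µM; beta-galactosidase reporter signal reflecting CREB driven transcription.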 The settings on record: luminescence, 4.5 h, higher = more signal, called active from +8 up or from −8 down.
With `COc1ccc(O[C@H]2C=C[C@@H](c3ccccc3)O[C@@H]2COC(=O)CCC(C)=NOC[C@@H](O)[C@H]2O[C@@H]3OC(C)(C)O[C@@H]3[C@H]2O)cc1`, the z-score is -0.866 (inactive).
With `O=C(NN=C1C[C@@H](O)[C@@H](O)[C@@H]2[C@@H]3C(=O)N(Cc4ccccc4)C(=O)[C@@H]3CC[C@@H]12)OCc1ccccc1`, the z-score was 0.121 (inactive).
With `CCOC(=O)[C@H](CC(C)C)NC(=O)CCC1CC(OC(=O)NCc2cccc3ccccc23)CC2(CCCC(COC(=O)NCCc3ccc(Cl)cc3)O2)O1` (stereo partly specified), the z-score is -1.17 (inactive).
Take `CO[C@@H]1C=CCC(=O)N2CCC[C@H]2C(=O)OC[C@@H](C)C(=O)OC[C@H]1C`: the z-score is 0.2 (inactive).
Turning to `CC(C)CON=C1C[C@@H](O)[C@@H](O)[C@@H]2[C@@H]3C(=O)N(C4CCCCC4)C(=O)[C@@H]3CC[C@H]12`, the z-score is -0.061 (inactive).

In the next test the target is Streptavidin (Streptomyces avidinii) (UniProt P22629). Description: streptavidin binders on small-molecule microarray, primary screen, artefact control for SMM compound annotation, biophysical, 635/667 nm fluorescence (AID 1147).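 Further: signal reflects streptavidin binding to arrayed compounds as a control protein.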 The note with it: streptavidin binding, higher = more signal.
Chain of Streptavidin (Streptomyces avidinii) (P22629 whole entry, looked up): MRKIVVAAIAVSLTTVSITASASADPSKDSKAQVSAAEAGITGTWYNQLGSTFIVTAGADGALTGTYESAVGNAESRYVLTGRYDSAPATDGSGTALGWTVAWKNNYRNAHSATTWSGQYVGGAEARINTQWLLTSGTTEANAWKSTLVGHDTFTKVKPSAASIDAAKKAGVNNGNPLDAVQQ
Regarding `CC(CCN1CCCc2nc(C)c(C)cc21)=NOC(C)CN1CCCCc2nc(C)c(C)cc21` (stereo unspecified), the composite z-score came to 0.666.
`CCN1C(=O)[C@@H]2[C@H]3C(=CC[C@@H]2C1=O)C1(OCCCO1)[C@H]1O[C@H]1[C@H]3O` had a composite z-score of 1.13.
Consider `Cc1ccc(S(=O)(=O)N[C@@H]2COC(=O)[C@@H](C)COC(=O)CC=C[C@H]2C)cc1`, for which the composite z-score was 0.095.
In the case of `COC(=O)C1=C(C)N(Cc2ccccc2)[C@]23O[C@](C(=O)OC)(C(=O)N2[C@@H]1c1ccccc1)C(C(=O)OC)=C3C(=O)OC`, the composite z-score stood at 0.252.
On the same count and under the same terms, under `CC(C)CON=C1C[C@@H](O)[C@@H](O)[C@@H]2[C@@H]3C(=O)N(c4ccc(F)cc4F)C(=O)[C@@H]3CC[C@H]12` stands 0.9.
The same measure, in the same setting: under `CCOC(=O)CCN1C(=O)[C@H]2[C@H]3[C@H](O)[C@H](O)CC(=NOCC(C)C)[C@H]3CC[C@H]2C1=O` stands -0.0341.
`CC(C)=CCCC(C)=CCON=C1C[C@@H](O)[C@@H](O)[C@@H]2[C@@H]3C(=O)N(C(C)(C)C)C(=O)[C@@H]3CC[C@H]12` registered a composite z-score of 0.0957.
For `C[C@H]1CC[C@H]2C(=O)O[C@H](COc3ccc(C(C)(C)C)cc3)CN2[C@@H]1c1ccc(Br)cc1`, the composite z-score was found to be 0.0762.
With `COC(=O)CC=C[C@@H](C)[C@@H](C=NO[C@@H]1O[C@H](COC(C)=O)[C@@H](OC(C)=O)[C@H](OC(C)=O)[C@H]1OC(C)=O)NS(=O)(=O)c1ccc(C)cc1`, the composite z-score is -0.909.
The same measure, in the same setting: under `CCOC(=O)[C@H](CC(C)C)NC(=O)CCC1CC(OC(=O)NCc2cccc3ccccc23)CC2(CCCC(COC(=O)NCc3ccncc3)O2)O1` (stereo partly specified) stands 0.629; under `CC(CCN1CCCc2nc(C)c(C)cc21)=NO[C@@H](C)c1cc(-c2c(C)cc(C)cc2C)no1`, 0.327; under `O=C1[C@H]2[C@H]3[C@H](O)[C@H](O)CC(=NO[C@@H]4O[C@H](CO)[C@@H](O)[C@H](O)[C@H]4O)[C@H]3CC[C@H]2C(=O)N1c1cccc(Oc2ccccc2)c1`, 0.528.
As for `CCOC(=O)NN=C1C[C@@H](O)[C@@H](O)[C@@H]2[C@@H]3C(=O)N(c4ccc(F)cc4F)C(=O)[C@@H]3CC[C@@H]12`, the composite z-score was found to be 0.309.
The molecule `C[C@H]1CC[C@H]2C(=O)OC(CO)CN2[C@@H]1c1ccc(Br)cc1` (stereo partly specified) registered a composite z-score of -0.281.
Consider `Cn1c(=O)n2n(c1=O)[C@H]1[C@H](O)[C@@H]3O[C@@H]3C(=NOCc3ccccc3)[C@H]1CC2`, for which the composite z-score was -0.178.
`O=c1n(-c2ccccc2)c(=O)n2n1CC[C@@H]1C(=NOCc3ccccc3)[C@H]3O[C@H]3[C@@H](O)[C@@H]12` showed a composite z-score of -0.445.
With `C[C@@H]1CC[C@H]2C(=O)O[C@@H](Cc3ccccc3)CN2[C@H]1c1ccc(Br)cc1`, the composite z-score was -0.0253.
Consider `CO[C@H]1COC(=O)[C@@H](C)COC(=O)[C@H](C)NC(=O)CC=C[C@H]1C`, for which the composite z-score was -0.639.
Turning to `CO[C@H]1COC(=O)CC=C[C@H](C)[C@@H](OC)COC(=O)[C@@H](C)COC(=O)CC=C[C@@H]1C`, the composite z-score is -0.411.
The molecule `COC(=O)CC=C[C@@H](C)[C@@H](C=NOCC[C@@H]1C=C[C@H](OC(C)=O)[C@@H](COC(C)=O)O1)NS(=O)(=O)c1ccc(C)cc1` displayed a composite z-score of -0.376.
As to `CCOC(=O)CCN1C(=O)[C@H]2[C@H]3[C@H](O)[C@H](O)CC(=NNC(=O)OCc4ccccc4)[C@@H]3CC[C@H]2C1=O`, the composite z-score worked out at 0.551.
As for `CC(C)=CCCC(C)=CCON=C1C[C@@H](O)[C@@H](O)[C@@H]2[C@@H]3C(=O)N(Cc4ccccc4)C(=O)[C@@H]3CC[C@@H]12`, the composite z-score was -0.0277.
On the same count and under the same terms, the same measure for `C[C@@H](ON=C1[C@H]2CCn3c(=O)n(-c4ccccc4)c(=O)n3[C@H]2[C@H](O)[C@@H]2O[C@H]12)c1cn([C@@H]2COC[C@H]2O)nn1`: 0.189.
Still for that read-out and setting: under `COc1cc(O)c(C(=O)C=Cc2ccc3c(c2)OCO3)c(OC)c1` stands -0.379.
Regarding `COC(=O)CC=C[C@@H](C)[C@@H](C=NO[C@H](C)c1cn([C@H](CO)Cc2ccccc2)nn1)NS(=O)(=O)c1ccc(C)cc1`, the composite z-score turned out to be 0.912.
For the molecule `COc1ccc(O[C@H]2C=C[C@@H](c3ccccc3)O[C@@H]2COC(=O)CCC(C)=NO[C@@H]2O[C@H](COC(C)=O)[C@@H](OC(C)=O)[C@H](OC(C)=O)[C@H]2OC(C)=O)cc1`, the composite z-score was 0.484.
Consider `CCOC(=O)NN=C1C[C@@H](O)[C@@H](O)[C@@H]2[C@@H]3C(=O)N(Cc4ccc5c(c4)OCO5)C(=O)[C@@H]3CC[C@H]12`, for which the composite z-score is -0.563.
As to `CCOC(=O)[C@H](CC(C)C)NC(=O)CCC1CC(OC(=O)NCc2cccc3ccccc23)CC2(CCCC(COC(=O)NCCC(C)C)O2)O1` (stereo partly specified), the composite z-score is -0.589.
The molecule `CC(C)=CCCC(C)=CCON=C1C[C@@H](O)[C@@H](O)[C@@H]2[C@@H]3C(=O)N(C[C@@H]4CCCO4)C(=O)[C@@H]3CC[C@H]12` had a composite z-score of 0.707.
Same read-out and setting: the same measure for `CC=CC1=C(CO)C(=O)[C@@H]2O[C@@H]2C1=O`: -0.842; for `CO[C@H]1COC(=O)CCC[C@@H](C)[C@H](OC)COC(=O)[C@@H](C)NC(=O)CC=C[C@@H]1C`: -0.429.
Consider `COc1ccc(O[C@H]2C=C[C@@H](c3ccccc3)O[C@@H]2COC(=O)CCC(C)=NOC[C@@H](O)[C@H]2O[C@@H]3OC(C)(C)O[C@@H]3[C@H]2O)cc1`, for which the composite z-score came to 1.15.
On the same count and under the same terms, under `O=C(NN=C1C[C@@H](O)[C@@H](O)[C@@H]2[C@@H]3C(=O)N(Cc4ccccc4)C(=O)[C@@H]3CC[C@@H]12)OCc1ccccc1` stands -0.418.
Regarding `CCOC(=O)[C@H](CC(C)C)NC(=O)CCC1CC(OC(=O)NCc2cccc3ccccc23)CC2(CCCC(COC(=O)NCCc3ccc(Cl)cc3)O2)O1` (stereo partly specified), the composite z-score turned out to be 0.614.
In the case of `CO[C@@H]1C=CCC(=O)N2CCC[C@H]2C(=O)OC[C@@H](C)C(=O)OC[C@H]1C`, the composite z-score is -0.482.
In the case of `CC(C)CON=C1C[C@@H](O)[C@@H](O)[C@@H]2[C@@H]3C(=O)N(C4CCCCC4)C(=O)[C@@H]3CC[C@H]12`, the composite z-score is 0.451.
